Screening data as filed in PubChem BioAssay.
This is one part of a sample in which hits are shown more often than they occur.
Glioma ERSR ind – ER stress response induction in glioma; U87-MG GRP78 promoter luciferase reporter, 16 h; Potency, µM, inactives show at the highest dose activation, hits mostly activators; 420,000 compounds, 0.02% hits; AID 602332; also: series mostly up to about 76 µM; % of control where 0% means no effect; nearly all actives have a fitted effect of over 35% in size
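Stably transfected U87-MG human glioma cells carrying a GRP78-based luminescent sensor were seeded at 1000 cells/well, pin-dosed with compounds and incubated 16 h. Luciferase reagent was then added, and end-point luminescence was read after 10 min at room temperature.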
ALOX12 inh – inhibitors of human 12S-lipoxygenase ALOX12; P18054; purified 12hLO, xylenol orange hydroperoxide absorbance; Potency, µM (highest dose often 108 µM), for the others: at the highest dose activity change, negative = inhibition, hits mostly inhibitors; 580,000 compounds, 1.1% hits; AID 1671190; also: % is scaled to controls: 0 for no effect and ±100 for the full control effect
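Purified human 12hLO at 150 nM in 25 mM Hepes, 0.01% Triton X-100, pH 7.0, preincubated 15 min at room temperature with compound. Reaction started with 40 uM arachidonic acid, 30 min at room temperature. Hydroperoxide measured by Fe-xylenol orange, 573/405 nm absorbance ratio.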
VDR inhibitor – vitamin D3 receptor (human) inhibition | 400,000 compounds, 0.93% hits | Potency, µM, for inactives: max response, negative = inhibition, actives largely listed as inhibitors | P11473 | VDR-SRC2-3 peptide fluorescence polarization, 2 h; also: % is scaled to controls: 0 for no effect and ±100 for the full control effect
Target sequence (P11473 whole entry, looked up): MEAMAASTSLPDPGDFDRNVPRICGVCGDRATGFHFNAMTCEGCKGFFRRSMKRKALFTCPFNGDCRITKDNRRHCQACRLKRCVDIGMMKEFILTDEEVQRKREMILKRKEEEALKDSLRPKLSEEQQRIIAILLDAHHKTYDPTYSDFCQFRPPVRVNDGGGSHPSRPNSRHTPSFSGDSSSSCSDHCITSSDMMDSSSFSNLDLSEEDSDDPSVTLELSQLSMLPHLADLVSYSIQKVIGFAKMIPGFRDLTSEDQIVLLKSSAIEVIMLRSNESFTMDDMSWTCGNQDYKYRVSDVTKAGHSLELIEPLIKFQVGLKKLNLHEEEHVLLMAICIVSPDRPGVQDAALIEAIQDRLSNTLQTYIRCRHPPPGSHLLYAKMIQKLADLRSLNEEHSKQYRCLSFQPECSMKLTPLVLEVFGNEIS
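Measured by FP: displacement of SRC2-3 coactivator peptide from VDR by library compounds, following a two-hour ambient incubation.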
G9a block – inhibitors of human histone lysine methyltransferase G9a | G9a H3K9 monomethylation, AlphaScreen, 2 h | Potency, µM (doses to about 102 µM), without a hit: top-dose activity, negative = inhibition, hits mostly inhibitors | 350,000 compounds, 8.8% hits; also: % is scaled to controls: 0 for no effect and ±100 for the full control effect; nearly all actives have a fitted effect of over 75% in size
Target sequence (Q96KQ7 913-1193 limits assumed): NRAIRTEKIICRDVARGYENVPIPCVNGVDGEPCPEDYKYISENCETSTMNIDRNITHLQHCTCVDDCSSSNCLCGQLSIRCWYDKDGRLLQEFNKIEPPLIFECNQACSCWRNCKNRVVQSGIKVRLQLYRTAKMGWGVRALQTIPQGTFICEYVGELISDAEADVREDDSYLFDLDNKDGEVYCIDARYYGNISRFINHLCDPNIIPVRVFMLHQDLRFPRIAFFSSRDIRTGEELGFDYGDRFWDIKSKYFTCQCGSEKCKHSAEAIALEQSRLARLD
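Signal arises when biotinylated H3K9 peptide, once monomethylated, bridges streptavidin donor and antibody-captured acceptor beads. Enzyme at 20 nM was preincubated 15 min with test compounds; peptide 500 nM and SAM 20 uM then reacted for 2 h.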
Sfp PPTase inh – Sfp phosphopantetheinyl transferase inhibition; Q9F4F7; Biochemical Sfp PPTase activity, qHTS; Potency, µM, inactives show largest response in the series, negative = inhibition, most hits filed as inhibitors; 310,000 compounds, 3.5% hits; AID 1490;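 also: the enzyme is Sfp with the accession as filed and its product quenches rhodamine fluorescence; 0% = enzyme reaction without inhibitor and -100% = no enzyme wells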
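With Hepes-Na pH 7.6 buffer containing 10 mM MgCl2, Sfp (15 nM) modified BHQ-2-YbbR (12.5 uM) using rhodamine-CoA (5 uM). Two reads 30 minutes apart at 525/598 nm yielded each well's rate.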
* marks the source's active call; other numbers are inactive results; ? = inconclusive; · = no result shown; [ ] = dose if it differs, or a comment. Calls follow the shape of the dose curve; as a rule, active = well fitted curve in the direction sought with a large enough effect; inconclusive = small, poorly fitted or top-dose-only effect, or another doubt; inactive = no such curve, though single readings can be large; an effect the other way counts as inactive or inconclusive. Potency is read from the fitted curve at half-maximal effect.

SMILES | Glioma ERSR ind | ALOX12 inh | VDR inhibitor | G9a block | Sfp PPTase inh
CN(C(=S)Nc1ccc(SC(F)F)cc1)c1ccc(O)cc1 | 6.8% | ? | -24.9% | 1.41µM* | 31.6µM*
COc1ccc(CN2C(=O)C(n3c(C)ccc3C)c3cc(OC(F)(F)F)ccc32)cc1 (configuration not stated) | · | 39.8µM* | · | · | ·
COc1ccc(/C(O)=C2/C(=O)C(=O)N(CCN3CCOCC3)C2c2ccccn2)cc1OC (configuration not stated) | 6.7% | -24.8% | 2.0% | ? | 50.1µM*
COC(=O)/C(=N/Nc1ccccc1)N1CCCc2ccccc21 | -2.8% | ? | 0.5% | 44.7µM* | 1.2%
COC(=O)c1c(-c2cccs2)csc1NC(=O)c1ccc(OC)c(OC)c1 | -0.3% | -23.6% | ? | 2.82µM* | ·
N#Cc1ccc(-c2csc(NNC(=O)c3ccccc3)n2)cc1 | -5.2% | 0.0% | 6.2% | · | -10.1%
CC(SCCCn1c(=O)c2c(ncn2C)n(C)c1=O)c1ccccc1Cl (configuration not stated) | · | 12.7% | · | · | ·
O=C(c1ccc(S(=O)(=O)NCc2cccs2)cc1)N1CCCC1 | · | 17.6% | · | · | ·
CN(c1ccc(C(=O)N2CCN(Cc3ccccc3)CC2)cc1)S(=O)(=O)c1ccccc1 | -1.7% | -8.2% | 4.9% | -6.2% | 7.5%
Cc1ccc(NC(=O)C2CCN(S(=O)(=O)c3c(C)noc3/C=C/c3ccco3)CC2)cc1C | -1.8% | ? | -6.4% | 1.9%[59 µM] | ·
CC(C)c1ccc(NC(=O)CSc2ncccc2C(=O)Oc2cccc([N+](=O)[O-])c2)cc1 | 4.4% | ? | -7.4% | 50.1µM* | -19.9%
CN(Cc1ccc(F)cc1)c1ccc2ncc(Nc3ccc4c(c3)OCCO4)n2n1 | · | 13.5%[176 µM] | · | · | ·
O=C(c1cc(Cl)ccc1F)N1CCN(C(=O)c2nnn3c2COC(c2ccccc2)C3)CC1 (configuration not stated) | · | 14.5% | · | · | ·
O=C(Nc1cccnc1)Nc1ccc(Cl)cc1Cl | 5.5% | 25.1µM* | -14.8% | 50.1µM* | -11.0%
CCSc1ncc(Cl)c(C(=O)N(Cc2ccccc2)Cc2ccco2)n1 | · | -8.7% | 6.4% | 17.4%[59 µM] | ·
CC1(C)CC(=O)C(CC2C(=O)CC(C)(C)CC2=O)C(=O)C1 | -4.1% | 0.3% | -1.8% | 22.4µM* | -13.8%
NC(N)=N/N=C/c1ccc(OCc2ccccc2)cc1 | -0.9% | ? | 12.1% | ? | -15.0%
CCOC(=O)c1c(-c2ccco2)csc1N | -3.0% | -1.1% | -6.5% | 17.8µM* | 31.6µM*
CCN(CC)C(=O)C1CCCN(Cc2ccccc2F)C1 (configuration not stated) | -3.5% | 0.0% | -7.0% | ? | -19.1%
CCN(CC)S(=O)(=O)c1ccc(NCc2ccccn2)nc1 | 0.1% | ? | -14.1% | 28.2µM* | 4.8%
COc1ccccc1CNC(=O)COC(=O)c1nn(CC(C)C)c(=O)c2ccccc12 | · | -4.9% | · | · | ·
CC(=O)N/N=C(\N)c1nonc1N | 4.6% | 200.6% | 6.6% | · | 89.1µM*
O=C(NNc1nc(-c2ccc(Br)cc2)cs1)c1ccco1 | 2.9% | 5.3% | -15.3% | 28.2µM* | -10.0%
Cc1cccc(OCC2(CNC(=O)c3cc(C)on3)C[C@@H](O)[C@@H](O)C2)n1 (some centres not stated) | · | 114.2%[176 µM] | · | · | ·
CCOC(=S)SCC(=O)N1CCc2ccccc2C1C1C(=O)CCCC1=O (configuration not stated) | -2.6% | -23.6% | 32.6% | ? | 56.2µM*
SMILES | Glioma ERSR ind | ALOX12 inh | VDR inhibitor | G9a block | Sfp PPTase inh
O=C(N/N=C/c1cccnc1)c1cc(O)c(O)c(O)c1 | -0.4% | ? | 2.7% | 31.6µM* | 39.8µM*
CCn1c(C)c(C)c2cc(C(=O)NCCCN3CCCC3)ccc21 | 0.0% | -15.6% | 0.2% | 56.2µM* | -4.4%
N#Cc1nc(-c2ccc(Cl)cc2)oc1N1CCCC1 | · | -7.8% | · | · | ·
COc1ccc(CC(=O)NNS(=O)(=O)c2cccc([N+](=O)[O-])c2)cc1OC | -1.4% | 10.0% | 11.1% | -1.3%[59 µM] | 19.8%
CC(=O)Nc1cccc(NC(=S)Nc2cccc(Cl)c2Cl)c1 | -0.3% | -6.9% | -16.6% | · | 31.6µM*
COc1ccccc1CC(C#N)C(=O)Nc1cc(C)cc(C)c1 (configuration not stated) | · | -11.7% | · | · | ·
CCOC(=O)c1c(C)c(-c2ccccc2)n(CC(=O)Nc2cc(OC)ccc2OC)c1C | · | 25.7% | · | · | ·
Cc1ccc2oc3c(c(=O)c2c1)C(c1cccc(Cl)c1)N(CCCN1CCOCC1)C3=O (configuration not stated) | -2.6% | 12.5%[57.4 µM] | -6.0% | 50.1µM* | 8.1%
Oc1ccc(-c2nc(-c3ccccc3)c(-c3ccc(Br)cc3)[nH]2)cc1 | -9.1% | ? | -6.6% | -10.4%[59 µM] | ·
Cc1cc(C)c(NC(=O)CCCc2cccs2)c(Cl)c1 | · | -4.4% | · | · | ·
Cc1ccc(S(=O)(=O)c2nc(-c3ccccc3Cl)oc2NCCCN2CCOCC2)cc1 | -4.7% | ? | -18.9% | · | -16.7%
O=C1OCCC1Sc1nnc(-c2ccc(Cl)cc2)n1Cc1ccccc1 (configuration not stated) | 1.1% | -18.1% | -11.1% | 11.2µM* | 12.8%
COc1ccccc1NC(=O)C1=C(C)NC(=O)NC1c1ccccc1[N+](=O)[O-] (configuration not stated) | -4.4% | -15.0% | · | 12.6µM* | 3.55µM*
O=C(Cc1ccc2c(c1)CCCC2)Nc1ccc2ccccc2c1 | 1.8% | -23.2% | -13.6% | 7.08µM* | -10.8%
COc1ccc(CN2Cc3cc(NC(=O)c4cc(OC)cc(OC)c4)ccc3OC(C)C2=O)cc1 (configuration not stated) | · | -10.1% | · | · | ·
N[C@@H](C(=O)O)c1ccc(C(=O)O)c(O)c1 | -3.1% | 17.3% | 2.3% | · | 11.9%
NC(=O)c1ccc(NC(=O)CCCc2nc(-c3ccccc3Cl)no2)cc1 | 2.3% | 0.0% | -18.0% | 50.1µM* | 4.9%
CCCCn1c(N)c(N(CCOC)C(=O)c2cc3c(s2)CCC3)c(=O)[nH]c1=O | -4.5% | -26.4% | 1.2% | 17.8µM* | ·
Cc1ccc(CNc2oc(-c3ccco3)nc2S(=O)(=O)c2ccccc2)cc1 | 0.2% | -0.4% | 9.1% | 11.2µM* | 5.2%
NC(=O)c1ccc(NC(=S)NCc2ccco2)cc1 | -6.3% | -7.1% | -0.9% | 50.1µM* | -3.2%
CN(Cc1cccc2ccccc12)C1CCOc2ccccc21 (configuration not stated) | · | 46.8%[176 µM] | · | · | ·
CCCSc1ncc(Cl)c(C(=O)N(Cc2ccc(Cl)cc2)Cc2ccco2)n1 | · | -17.2% | 10.9% | 29.6%[59 µM] | ·
